Laboratory results reported in PubChem BioAssay (EPA / NIEHS).
Results filed as inconclusive are left out. Calls of active or inactive are those of the source. The calls were made as follows, unless noted: active = hit-call score of the fitted dose curve at least 0.9, where 1 is the maximum; inactive = score below 0.9.

How the values were obtained:
[1] = ACEA_ER_80hr: ACEA Biosciences xCELLigence Real-Time Cell Analysis on Estrogen Receptor Agonism for Proliferation (AID 2282667; active = hit-call score of the fitted dose curve at least 0.9, where 1 is the maximum); details: T47D proliferation, impedance (xCELLigence), 80 h
Procedure, shortened: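 Cell-growth kinetics were measured by impedance in T47D cells treated continuously with compound (top 100 uM final, 1:4 steps, 8 points). Activity at 80 h was scored as signal gain over the DMSO baseline.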

[2] = ATG_CRE_CIS: Attagene CIS-FACTORIAL HepG2 Assay for human cAMP Responsive Element (CRE) binding protein 3 (AID 2282926); details: HepG2 CRE cis-reporter, Attagene multiplexed mRNA; actives raise or lower the signal
Procedure, shortened: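 Cells carrying cis-regulated reporter constructs respond through their own endogenous factors. After 24 h treatment, RNA is reverse-transcribed, amplified, labelled and sized by capillary electrophoresis; up- and down-regulation are both scored against vehicle.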

[3] = molecular target: CCAAT/enhancer-binding protein beta (Homo sapiens) (UniProt P17676); assay: ATG_C_EBP_CIS: Attagene CIS-FACTORIAL HepG2 Assay for human CCAAT/Enhancer Binding Protein (C/EBP) beta (AID 2282927); details: HepG2 Attagene cis-factorial transcription factor reporter; actives raise or lower the signal
Procedure, shortened: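 Changes in reporter mRNA, rather than exogenous chimeric receptor activity, reflect native C/EBP signalling in transfected HepG2 cells dosed for 24 h; transcripts are detected by RT-PCR and capillary electrophoresis.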

[4] = ATG_CMV_CIS: Attagene CIS-FACTORIAL HepG2 Assay for human CMV (Internal Marker) (AID 2282928); details: HepG2 CMV promoter reporter, transcription factor profiling; actives raise or lower the signal;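 also: endpoint acts as a background internal control marker rather than a target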
Procedure, shortened: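 Fluorescence intensity of RT-PCR-derived reporter fragments, resolved by capillary electrophoresis, gives the signal. HepG2 liver cells bearing transfected cis-element reporters were treated 24 h; activity in either direction was fit relative to DMSO-treated controls.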

[5] = molecular target: Aryl hydrocarbon receptor (Homo sapiens) (UniProt P35869); assay: ATG_Ahr_CIS: Attagene CIS-FACTORIAL HepG2 Assay for human Aryl Hydrocarbon Receptor (Ahr) (AID 2282930); details: HepG2 AhR cis-factorial reporter transcription; actives raise or lower the signal
Procedure, shortened: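 HepG2, transient MRTU (cis) transfection, 24 h exposure. RNA → cDNA → PCR → 6-FAM primer extension → HpaI 2 h 37 C → CE. Fit: bidirectional, DMSO baseline.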

[6] = ATG_AP_1_CIS: Attagene CIS-FACTORIAL HepG2 Assay for human Activator Protein 1 (AP-1) (AID 2282931); details: HepG2 Attagene cis-factorial AP-1 reporter mRNA; actives raise or lower the signal
Procedure, shortened: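 HepG2, transient cis-reporter transfection; 24 h; readout RT-PCR/CE fluorescence; DMSO baseline, gain and loss fitted.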

[7] = ATG_AP_2_CIS: Attagene CIS-FACTORIAL HepG2 Assay for human Activator Protein 2 (AP-2) (AID 2282932); details: HepG2 AP-2 cis-reporter, Attagene transcription factor profiling; actives raise or lower the signal
Procedure, shortened: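 Endogenous transcription factor activity is reported through transfected multiplex reporter constructs in HepG2, after 24 h of compound exposure. Transcripts were quantified by RT-PCR and capillary electrophoresis of fluorescent fragments. Bidirectional fit against DMSO.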

[8] = ATG_BRE_CIS: Attagene CIS-FACTORIAL HepG2 Assay for human Bone Morphogenetic Protein (BMP) Response Element (BRE) (AID 2282933); details: HepG2 BMP response element reporter, Attagene transcription factor profiling; actives raise or lower the signal
Procedure, shortened: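 Gain- or loss-of-signal was derived by bidirectional fitting against DMSO controls. The signal came from reporter mRNA, measured by RT-PCR and capillary electrophoresis, in HepG2 cells transiently carrying multiple reporter units and dosed for 24 h.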

[9] = molecular target: Retinoic acid receptor alpha (Homo sapiens) (UniProt P10276); assay: ATG_DR5_RAR_CIS: Attagene CIS-FACTORIAL HepG2 Assay for human Retinoic Acid Receptor Alpha (RARE), DR5 submotif (AID 2282934); details: HepG2 Attagene cis-factorial RARE DR5 reporter, mRNA; actives raise or lower the signal
Procedure, shortened: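 HepG2, transient cis-reporter transfection, 24 h exposure. mRNA readout: RT-PCR, FAM label, HpaI cut, capillary electrophoresis. DMSO baseline, gain/loss fitting.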

[10] = molecular target: Transcription factor E2F1 (Homo sapiens) (UniProt Q01094); assay: ATG_E2F_CIS: Attagene CIS-FACTORIAL HepG2 Assay for human E2F Transcription Factor 1 (AID 2282935); details: HepG2 Attagene cis-reporter, E2F reporter RNA transcripts; actives raise or lower the signal
Procedure, shortened: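 Gain or loss of reporter transcript, fitted against DMSO, reflects E2F1-driven transcription. Transiently transfected HepG2 dosed 24 h before RNA isolation. Quantified by fluorescent RT-PCR products separated by capillary electrophoresis.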

[11] = ATG_E_Box_CIS: Attagene CIS-FACTORIAL HepG2 Assay for human Enhancer Box (E-box) (AID 2282936); details: HepG2 E-box cis-reporter transcription, actives raise or lower the signal
Procedure, shortened: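 E-box-driven reporter transcripts measured in transiently transfected HepG2 after 24 h exposure: RNA reverse-transcribed, PCR-amplified, fluorescently labelled, digested and resolved by capillary electrophoresis. Gain or loss relative to DMSO.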

[12] = ATG_EGR_CIS: Attagene CIS-FACTORIAL HepG2 Assay for human Early Growth Response 1 (EGR1) (AID 2282938); details: HepG2 Attagene CIS-FACTORIAL EGR reporter mRNA; actives raise or lower the signal
Procedure, shortened: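 After a 24 h treatment of transiently transfected HepG2 cells, total RNA was reverse-transcribed and reporter sequences PCR-amplified, labelled and run on capillary electrophoresis. Reporters sit under cis-regulatory promoters sensing endogenous factors.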

[13] = ATG_ERE_CIS: Attagene CIS-FACTORIAL HepG2 Assay for Estrogen Response Element (ERE) (AID 2282940); details: HepG2 ERE cis-reporter, Attagene RNA transcript; actives raise or lower the signal
Procedure, shortened: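 HepG2, transient cis-reporter units, 24 h exposure. RNA isolated, oligo(dT) RT, reporter-specific PCR, FAM extension, HpaI cut, CE detection. Gain/loss-of-signal vs DMSO.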

[14] = ATG_Ets_CIS: Attagene CIS-FACTORIAL HepG2 Assay for human Erythroblast Transformation Specific (ETS) (AID 2282941); details: HepG2 ETS cis-reporter transcription, actives raise or lower the signal
Procedure, shortened: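 Multiplexed reporter transcript profiling: HepG2, 24 h treatment, total RNA to cDNA, PCR, 6-FAM labelling, HpaI cut, capillary electrophoresis. Gain- or loss-of-signal fitted against DMSO.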

[15] = molecular target: Hepatocyte nuclear factor 3-beta (Homo sapiens) (UniProt Q9Y261); assay: ATG_FoxA2_CIS: Attagene CIS-FACTORIAL HepG2 Assay for human Forkhead box A2 (FOXA2) (AID 2282942); details: HepG2 cis-reporter transcription factor activity, 24 h; actives raise or lower the signal
Procedure, shortened: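 24 h dosing of HepG2 bearing cis-reporter constructs; mRNA readout by RT-PCR/CE fluorescence; bidirectional fit, DMSO baseline.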

[16] = ATG_FoxO_CIS: Attagene CIS-FACTORIAL HepG2 Assay for human Forkhead box O (FoxO) (AID 2282943); details: HepG2 Attagene cis-reporter, FoxO element, mRNA; actives raise or lower the signal
Procedure, shortened: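 Human hepatoma HepG2 cells carry transiently introduced reporter transcription units controlled by cis promoter elements. Chemical treatment lasted 24 h, and mRNA signal was compared with DMSO.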

[17] = ATG_GATA_CIS: Attagene CIS-FACTORIAL HepG2 Assay for human GATA Binding Protein (AID 2282944); details: HepG2 GATA cis-element reporter, Attagene multiplex mRNA; actives raise or lower the signal
Procedure, shortened: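 DMSO serves as negative control and baseline for bidirectional fitting of reporter mRNA changes. HepG2 cells bearing transiently transfected cis-promoter reporters were exposed 24 h; transcripts detected via RT-PCR and capillary electrophoresis.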

[18] = ATG_DR4_LXR_CIS: Attagene CIS-FACTORIAL HepG2 Assay for human Liver X Receptor (LXR), DR4 submotif (AID 2282929); details: HepG2 Attagene DR4 cis-reporter, mRNA transcription; actives raise or lower the signal
Procedure, shortened: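 Total RNA from 24 h-treated, MRTU-transfected HepG2 cells underwent reverse transcription, PCR, fluorescent primer extension and restriction digestion before capillary electrophoresis. Both increases and decreases in reporter signal were fitted against DMSO.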

[19] = ATG_M_61_CIS: Attagene CIS-FACTORIAL HepG2 Assay for M61 Transcription Factor (Internal Marker) (AID 2282937); details: HepG2 Attagene CIS-FACTORIAL M61 internal marker reporter; actives raise or lower the signal
Procedure, shortened: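 Transfect HepG2 with MRTUs; dose 24 h; isolate RNA; reverse-transcribe with DNase I treatment; PCR-amplify, FAM-label and cut with HpaI for 2 h at 37 C; resolve by CE. Bidirectional fitting against DMSO.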

[20] = ATG_M_19_CIS: Attagene CIS-FACTORIAL HepG2 Assay for M19 Transcription Factor (Internal Marker) (AID 2282939); details: HepG2 Attagene CIS-FACTORIAL M19 internal marker reporter; actives raise or lower the signal
Procedure, shortened: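 Following a 24 h exposure, RNA from transfected HepG2 cells was reverse-transcribed, PCR-amplified with reporter-specific primers, end-labelled with 6-FAM and HpaI-digested before capillary separation. Values represent gain or loss versus DMSO.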

Measured: AC50

Retinoic acid receptor alpha (Homo sapiens), sequence (P10276 whole entry, looked up): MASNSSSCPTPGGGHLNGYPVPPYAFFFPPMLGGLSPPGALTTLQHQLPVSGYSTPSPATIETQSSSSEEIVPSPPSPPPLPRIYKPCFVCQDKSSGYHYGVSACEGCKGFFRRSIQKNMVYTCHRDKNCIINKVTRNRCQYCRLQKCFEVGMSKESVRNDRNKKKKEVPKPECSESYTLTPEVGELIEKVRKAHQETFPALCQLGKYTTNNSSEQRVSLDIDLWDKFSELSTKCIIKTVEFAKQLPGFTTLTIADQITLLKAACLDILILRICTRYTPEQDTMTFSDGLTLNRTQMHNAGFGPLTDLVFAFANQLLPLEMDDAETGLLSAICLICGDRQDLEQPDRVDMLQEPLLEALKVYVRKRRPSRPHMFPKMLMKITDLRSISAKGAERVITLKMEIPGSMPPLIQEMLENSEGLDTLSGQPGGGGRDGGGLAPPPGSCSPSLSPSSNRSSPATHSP
Hepatocyte nuclear factor 3-beta (Homo sapiens), sequence (Q9Y261 whole entry, looked up): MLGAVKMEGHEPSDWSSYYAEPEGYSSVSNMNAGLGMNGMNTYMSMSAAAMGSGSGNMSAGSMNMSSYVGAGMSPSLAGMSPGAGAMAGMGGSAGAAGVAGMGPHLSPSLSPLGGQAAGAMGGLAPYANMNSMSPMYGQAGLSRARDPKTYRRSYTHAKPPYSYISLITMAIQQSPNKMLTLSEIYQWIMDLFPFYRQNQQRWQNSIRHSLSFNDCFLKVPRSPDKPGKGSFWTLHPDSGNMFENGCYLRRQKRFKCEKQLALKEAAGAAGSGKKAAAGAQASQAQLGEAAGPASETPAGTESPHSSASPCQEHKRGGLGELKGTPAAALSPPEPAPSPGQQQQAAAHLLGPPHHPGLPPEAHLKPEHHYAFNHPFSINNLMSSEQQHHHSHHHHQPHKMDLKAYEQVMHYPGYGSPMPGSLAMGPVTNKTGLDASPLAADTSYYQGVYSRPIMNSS
CCAAT/enhancer-binding protein beta (Homo sapiens), sequence (P17676 whole entry, looked up): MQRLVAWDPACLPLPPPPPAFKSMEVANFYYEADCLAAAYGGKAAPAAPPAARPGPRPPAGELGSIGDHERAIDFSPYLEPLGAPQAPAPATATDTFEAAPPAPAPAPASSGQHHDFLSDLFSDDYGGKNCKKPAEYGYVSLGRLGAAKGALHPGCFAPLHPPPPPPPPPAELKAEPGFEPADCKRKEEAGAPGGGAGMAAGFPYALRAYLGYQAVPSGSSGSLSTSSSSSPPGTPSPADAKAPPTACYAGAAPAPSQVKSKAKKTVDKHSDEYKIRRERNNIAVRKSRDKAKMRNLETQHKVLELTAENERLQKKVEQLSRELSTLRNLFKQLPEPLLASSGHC
Transcription factor E2F1 (Homo sapiens), sequence (Q01094 whole entry, looked up): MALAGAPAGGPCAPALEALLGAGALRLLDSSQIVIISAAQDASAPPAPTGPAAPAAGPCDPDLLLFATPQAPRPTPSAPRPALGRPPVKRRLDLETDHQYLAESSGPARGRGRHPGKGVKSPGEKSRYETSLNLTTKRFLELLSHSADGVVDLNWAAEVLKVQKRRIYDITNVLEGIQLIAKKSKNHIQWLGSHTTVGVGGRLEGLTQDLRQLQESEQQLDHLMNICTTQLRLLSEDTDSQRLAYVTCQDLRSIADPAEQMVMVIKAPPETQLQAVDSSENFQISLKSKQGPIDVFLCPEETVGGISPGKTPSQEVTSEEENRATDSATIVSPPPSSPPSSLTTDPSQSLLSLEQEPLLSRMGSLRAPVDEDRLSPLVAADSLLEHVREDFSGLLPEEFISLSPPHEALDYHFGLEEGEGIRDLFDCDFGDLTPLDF
Aryl hydrocarbon receptor (Homo sapiens), sequence (P35869 whole entry, looked up): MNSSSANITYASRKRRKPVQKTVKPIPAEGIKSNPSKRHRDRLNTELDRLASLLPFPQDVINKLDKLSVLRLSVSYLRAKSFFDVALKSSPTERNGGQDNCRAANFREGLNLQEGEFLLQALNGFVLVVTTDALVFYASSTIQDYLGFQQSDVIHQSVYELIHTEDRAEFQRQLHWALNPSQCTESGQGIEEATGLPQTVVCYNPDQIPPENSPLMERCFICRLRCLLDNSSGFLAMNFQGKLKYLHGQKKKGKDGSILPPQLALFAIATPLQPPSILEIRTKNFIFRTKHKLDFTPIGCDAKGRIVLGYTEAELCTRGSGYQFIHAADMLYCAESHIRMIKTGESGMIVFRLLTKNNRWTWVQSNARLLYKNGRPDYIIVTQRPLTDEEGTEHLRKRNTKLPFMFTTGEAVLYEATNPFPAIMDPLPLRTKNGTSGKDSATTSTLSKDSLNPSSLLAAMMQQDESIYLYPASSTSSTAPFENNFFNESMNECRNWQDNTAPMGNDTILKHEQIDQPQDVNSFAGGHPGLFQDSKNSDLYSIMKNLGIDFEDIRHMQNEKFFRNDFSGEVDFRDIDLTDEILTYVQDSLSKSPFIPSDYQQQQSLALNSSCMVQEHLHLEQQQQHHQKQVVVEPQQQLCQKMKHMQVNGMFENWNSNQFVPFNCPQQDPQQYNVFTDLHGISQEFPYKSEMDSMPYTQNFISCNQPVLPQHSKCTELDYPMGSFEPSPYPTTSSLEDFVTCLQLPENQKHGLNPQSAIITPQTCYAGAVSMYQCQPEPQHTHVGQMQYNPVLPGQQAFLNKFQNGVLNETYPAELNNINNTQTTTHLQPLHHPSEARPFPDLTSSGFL

CCCC(CC)c1ccccc1 (stereo not given)
active: [4] 153 µM | [6] 167 µM | [13] 45.1 µM
inactive: [1] | [2] | [3] | [5] | [7] | [8] | [9] | [10] | [11] | [12] | [14] | [15] | [16] | [17]

CC(=O)CC(=O)Nc1ccccc1C
inactive: [1] | [2] | [3] | [18] | [5] | [6] | [7] | [8] | [9] | [10] | [11] | [19] | [12] | [13] | [14] | [15] | [16] | [17]

CCCCOCCOC(=O)COc1ccc(Cl)cc1Cl
active: [1] 10.8 µM
inactive: [2] | [3] | [4] | [5] | [6] | [7] | [8] | [9] | [10] | [11] | [20] | [13] | [14] | [15] | [16] | [17]

CN(C)Cc1cc(CN(C)C)c(O)c(CN(C)C)c1
inactive: [1] | [2] | [3] | [5] | [6] | [7] | [8] | [9] | [10] | [11] | [19] | [12] | [20] | [13] | [14] | [15] | [16] | [17]

CCCCNS(=O)(=O)c1ccc(C)cc1
inactive: [1] | [2] | [3] | [5] | [6] | [7] | [8] | [9] | [10] | [11] | [19] | [12] | [20] | [13] | [14] | [15] | [16] | [17]

[Cl][Sc]([Cl])[Cl]
inactive: [1] | [2] | [3] | [4] | [6] | [7] | [8] | [9] | [10] | [11] | [20] | [13] | [14] | [16] | [17]
active: [5] 0.188 µM

CC(=O)OC/C=C(/C)CCC=C(C)C
inactive: [1] | [2] | [3] | [18] | [5] | [6] | [7] | [8] | [9] | [10] | [11] | [12] | [20] | [13] | [14] | [15] | [16] | [17]

CC(=O)C(C)C
inactive: [1] | [2] | [3] | [18] | [5] | [6] | [7] | [8] | [9] | [10] | [11] | [19] | [12] | [20] | [13] | [14] | [16] | [17]
